# From PubChem BioAssay (Tox21)
# “And” between values parts separate entries of the source, which are not always exact repeats. Identical values can stand only once. Results filed as inconclusive are left out. A call without a number means that no potency is given here. Some compounds were tested as several samples or in several runs, with calls that do not always agree. The source made the active and inactive calls. Unless noted, the call rests on the fitted dose curve; in most records, active means well fitted curve in the direction sought with a large enough effect in the repeat runs; inconclusive means weak or mixed curves; inactive means no such curve, though single readings can be large; an effect the other way counts as inactive or inconclusive.
# Tests used:
# [1] = qHTS assay for small molecules that induce genotoxicity in human embryonic kidney cells expressing luciferase-tagged ATAD5 (AID 651632); further: nearly all actives have a fitted effect of over 15% in size; further: potency means the concentration at half of the fitted maximal effect
# Outline: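 HEK293T cells carrying a luciferase reporter tagged to ATAD5 were exposed to compound or DMSO vehicle for 16 hr at 37C, 5% CO2. Amplite was added, and after 30 min at room temperature luciferase activity was read as a marker of ATAD5 induction.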
# [2] = qHTS assay for small molecule agonists of the p53 signaling pathway - cell viability (AID 651633; calls by dose curve; further: nearly all actives have a fitted effect of over 30% in size; further: potency means the concentration at half of the fitted maximal effect)
# Outline: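 p53RE-bla cells, seeded at 4,000 per well and rested 5 h at 37 C/5% CO2, received compounds in DMSO for 16 h at 37 C. CellTiter-Glo was then added, and luminescence was read after 30 min at room temperature to gauge cytotoxicity.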
# [3] = qHTS assay for small molecules that induce genotoxicity in human embryonic kidney cells expressing luciferase-tagged ATAD5 - cell viability (AID 651634; calls by dose curve; further: nearly all actives have a fitted effect of over 25% in size; further: potency means the concentration at half of the fitted maximal effect)
# Outline: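 HEK293T cells expressing luciferase-tagged ATAD5 were exposed to compound or DMSO for 15.5 hr at 37C, 5% CO2. Viability was then read as live-cell protease activity by CellTiter-Fluor fluorescence after 30 min at 37C.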
# [4] = qHTS assay for small molecule disruptors of the mitochondrial membrane potential - cell viability (AID 720634; calls by dose curve; further: nearly all actives have a fitted effect of over 20% in size; further: potency means the concentration at half of the fitted maximal effect)
# Outline: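 HepG2 cells seeded overnight at 37 C, then exposed to compound or DMSO for 1 hr at 37 C, 5% CO2. m-MPI dye added, then CellTiter-Glo for 30 min at room temperature; viability read as ATP luminescence.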
# [5] = qHTS assay for small molecule disruptors of the mitochondrial membrane potential (AID 720635); further: potency means the concentration at half of the fitted maximal effect
# Outline: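 HepG2 cells (2,000/well) attached overnight at 37C, then took compound for 1 hr at 37C, 5% CO2. Mito-MPS dye was added for 30 min; fluorescence was read at 490/535 nm (monomers) and 540/590 nm (aggregates).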
# [6] = qHTS assay to test for compound auto fluorescence at 590 nm (red) in HepG2 cells (AID 720674); further: potency means the concentration at half of the fitted maximal effect
# Outline: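 Compound auto-fluorescence is scored relative to Rose Bengal sodium, measured at 540/590 nm in live HepG2 cultures after 1 hr compound contact (37 C, 5% CO2).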
# [7] = qHTS assay to test for compound auto fluorescence at 535 nm (green) in HepG2 cells (AID 720675); further: potency means the concentration at half of the fitted maximal effect
# [8] = qHTS assay to test for compound auto fluorescence at 460 nm (blue) in HEK293 cells (AID 720678)
# Outline: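 Triamterene serves as the blue fluorophore standard. Compound signal at 405/460 nm is read in HEK293 wells (2,000 cells, 10% dialyzed FBS) after overnight treatment at 37C.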
# [9] = qHTS assay to test for compound auto fluorescence at 590 nm (red) in HEK293 cells (AID 720679); further: potency means the concentration at half of the fitted maximal effect
# Outline: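 We plated HEK293 cells in 10% dialyzed FBS medium, let them adhere for 4-5 hr, then added 23 nL compound. Overnight at 37C and 5% CO2 preceded fluorescence measurement at 540/590nm.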
# Tags describe the fitted curve by direction and shape or compound fluorescence and quenching.
Compound,Potency [1],Potency [2],Potency [3],Potency [4],Potency [5],Potency [6],Potency [7],outcome [8],Potency [9],"fluorescence, relative to Rose Bengal [6]","fluorescence, % of fluorescein control [7]","fluorescence, % of triamterene [8]","fluorescence, % of fluorescent control [9]"
O=C(COc1ccc(Cl)cc1)N1CCN(Cc2ccc3c(c2)OCO3)CC1,inactive,inactive,inactive,inactive,inactive,inactive,inactive,inactive,inactive,–,–,–,–
Cc1cccc(C(=O)O)c1,inactive,inactive,inactive,inactive,inactive,inactive,inactive,inactive,inactive,–,–,–,–
NC=O,inactive,inactive,inactive,inactive,inactive,inactive,inactive,inactive,inactive,–,–,–,–
O=S(=O)(O)c1ccc(O)cc1,inactive,inactive,inactive,inactive,inactive,inactive,inactive,inactive,inactive,–,–,–,–
Cc1c(OCC(F)(F)F)ccnc1CS(=O)c1nc2ccccc2[nH]1 (stereo not given),inactive,inactive,inactive,inactive,54.5 µM (active),inactive,inactive,inactive,inactive,–,–,–,–
CCC(C)c1ccccc1O (stereo not given),inactive,inactive,inactive,inactive,54.1 µM (active) and 30.6 µM (active),inactive,inactive,inactive,inactive,–,–,–,–
Nc1ncn([C@@H]2O[C@H](CO)[C@@H](O)[C@H]2O)c(=O)n1,inactive,668 nM (active) and inactive,750 nM (active) and 1.37 µM (active),inactive,inactive,inactive,inactive,inactive,inactive,–,–,–,–
Oc1ccc(O)cc1,inactive,21.1 µM (active) and 13.6 µM (active) and 17.2 µM (active),inactive,inactive,inactive,inactive,inactive,inactive,inactive,–,–,–,–
c1ccc2c(c1)c1cccc3ccc4cccc2c4c31,inactive,3.04 µM (active) and inactive,inactive,inactive,30.6 µM (active),inactive,inactive,inactive,inactive,–,–,–,–
CCCCCCCCCC(=O)OC,inactive,inactive,inactive,inactive,inactive,inactive,inactive,inactive,inactive,–,–,–,–
CCCCC(CC)COCC1CO1 (stereo not given),inactive,inactive,inactive,inactive,inactive,inactive,inactive,inactive,inactive,–,–,–,–
Nc1ccc(Cl)cc1Cl,inactive,inactive,inactive,inactive,inactive,inactive,inactive,inactive,inactive,–,–,–,–
CC(CCC(=O)O)(c1ccc(O)cc1)c1ccc(O)cc1,inactive,inactive,inactive,inactive,inactive,inactive,inactive,inactive,inactive,–,–,–,–
CCCCCCCCCCCO,inactive,inactive and 61.1 µM (active),inactive,inactive,inactive and 21.7 µM (active),inactive,inactive,inactive,inactive,–,–,–,–
CCCCC(CC)COP(=O)(OCC(CC)CCCC)OCC(CC)CCCC (stereo not given),inactive,inactive,inactive,inactive,inactive,inactive,inactive,inactive,inactive,–,–,–,–
COC(=O)CCC(=O)OC,inactive,inactive,inactive,inactive,inactive,inactive,inactive,inactive,inactive,–,–,–,–
CCC(C)CO (stereo not given),inactive,inactive,inactive,inactive,inactive,inactive,inactive,inactive,inactive,–,–,–,–
CCCc1c(OCCCCc2nn[nH]n2)ccc(C(C)=O)c1O,inactive,26.6 µM (active) and inactive,inactive,inactive,26.6 µM (active),inactive,inactive,inactive,inactive,–,–,–,–
CC1=CC2C3CC(C=C3C)C2C1 (stereo not given),inactive,inactive,inactive,inactive,inactive,inactive,inactive,inactive,inactive,–,–,–,–
c1ccc2cc(Nc3ccc(Nc4ccc5ccccc5c4)cc3)ccc2c1,inactive,inactive,inactive,inactive,inactive,inactive,inactive,inactive,inactive,–,–,–,–
Nc1ccc(S(=O)(=O)Nc2cnc3ccccc3n2)cc1,inactive,inactive,inactive,inactive,inactive,inactive,inactive,inactive,inactive,–,–,–,–
C[C@]12CC[C@H]3[C@@H](CCC4=CC(=O)CC[C@@]43C)[C@@H]1CC[C@@H]2C(=O)CO,inactive,inactive,inactive,inactive,inactive,inactive,inactive,inactive,inactive,–,–,–,–
O=C=Nc1ccc(Cc2ccc(N=C=O)cc2)cc1,inactive,inactive,inactive,inactive,inactive,inactive,inactive,inactive,inactive,–,–,–,–
c1ccc(Nc2ccccc2)cc1,inactive,inactive,inactive,inactive,61.1 µM (active) and 19.3 µM (active),inactive,inactive,inactive,inactive,–,–,–,–

Compound,Potency [1],Potency [2],Potency [3],Potency [4],Potency [5],Potency [6],Potency [7],outcome [8],Potency [9],"fluorescence, relative to Rose Bengal [6]","fluorescence, % of fluorescein control [7]","fluorescence, % of triamterene [8]","fluorescence, % of fluorescent control [9]"
C#C[C@]1(O)CC[C@H]2[C@@H]3CCc4cc(OC)ccc4[C@H]3CC[C@@]21C,inactive,inactive,inactive,inactive,19.3 µM (active),inactive,inactive,inactive,inactive,–,–,–,–
CC(C)(C)NC(=O)[C@H]1CC[C@H]2[C@@H]3CC[C@H]4NC(=O)C=C[C@]4(C)[C@H]3CC[C@]12C,inactive,inactive,inactive,inactive,inactive,inactive,inactive,inactive,inactive,–,–,–,–
CCCC(=O)O,inactive,inactive,inactive,inactive,inactive,inactive,inactive,inactive,inactive,–,–,–,–
Nc1ccc(Nc2ccccc2)cc1,inactive,inactive,inactive,inactive,1.35 µM (active) and inactive,inactive,inactive,inactive,inactive,–,–,–,–
Cc1ccc(C(=O)c2cc(O)c(O)c([N+](=O)[O-])c2)cc1,inactive,23.7 µM (active) and 54.5 µM (active),30.6 µM (active),inactive,26.6 µM (active) and 4.86 µM (active),inactive,inactive,inactive,inactive,–,–,–,–
CN(C)c1nc(N(C)C)nc(N(C)C)n1,inactive,inactive,inactive,inactive,inactive,–,–,–,–,0.105% [at 18.6 µM] (inactive) and 0.0838% [at 3.72 µM] (inactive),-0.0062% [at 18.6 µM] (inactive) and 0.0151% [at 3.72 µM] (inactive),0.0425% [at 18.6 µM] (inactive) and 0.0657% [at 3.72 µM] (inactive),0.0163% [at 18.6 µM] (inactive) and 0.505% [at 3.72 µM] (inactive)
COc1ccccc1/C=C/C=O,inactive,inactive,inactive,inactive,inactive,inactive,inactive,inactive,inactive,–,–,–,–
O=Cc1ccccc1O,inactive,inactive,inactive,inactive,inactive,inactive,inactive,inactive,inactive,–,–,–,–
O=C(Nc1ccc([N+](=O)[O-])cc1Cl)c1cc(Cl)ccc1O,75 nM (active) and inactive,94.4 nM (active) and 96.9 nM (active),596 nM (active) and 2.43 µM (active),inactive,26.6 nM (active) and 9.7 nM (active),inactive,inactive,inactive,inactive,–,–,–,–
O=C(Nc1ccc(Cl)cc1)Nc1ccc(Cl)c(Cl)c1,inactive,inactive,9.44 µM (active),1.93 µM (active),150 nM (active) and 68.2 nM (active) and 86.3 nM (active),inactive,inactive,inactive,inactive,–,–,–,–
C/C=C/C(=O)O,inactive,inactive,inactive,–,–,inactive,inactive,inactive,inactive,–,–,–,–
CC(=O)O[C@]1(C(C)=O)CC[C@H]2[C@@H]3C=C(Cl)C4=CC(=O)[C@@H]5C[C@@H]5[C@]4(C)[C@H]3CC[C@@]21C,–,inactive,inactive,–,30.6 µM (active),inactive,inactive,inactive,inactive,–,–,–,–
Nc1ccccc1N,2.43 µM (active),inactive,inactive,inactive,314 nM (active) and 686 nM (active),inactive,–,inactive,inactive,–,–,–,–
CCCCC/C=C/C=C/C=O,inactive,54 µM (active),–,inactive,60.6 µM (active) and 54.5 µM (active),inactive,inactive,inactive,inactive,–,–,–,–
Cc1[nH]c(=O)c(C#N)cc1-c1ccncc1,–,inactive,inactive,inactive,–,inactive,inactive,inactive,inactive,–,–,–,–
O=C1OC2(c3cc(Br)c(O)c(Br)c3Oc3c2cc(Br)c(O)c3Br)c2c(Cl)c(Cl)c(Cl)c(Cl)c21,inactive,54.5 µM (active),9.7 µM (active) and 37.1 µM (active),inactive,–,1.41 µM (active) and 7.94 µM (active),17.8 µM (active),inactive,2.51 µM [fluorescent] (active) and 14.1 µM [fluorescent] (active),–,–,–,–
O=C(c1ccccc1)c1ccc(O)cc1O,inactive,inactive,inactive,–,27.8 µM (active) and 61.1 µM (active),inactive,inactive,inactive,inactive,–,–,–,–
CCCCc1oc2ccccc2c1C(=O)c1cc(I)c(OCCN(CC)CC)c(I)c1,inactive,26.6 µM (active) and 48.9 µM (active),inactive,inactive,–,inactive,inactive,inactive,inactive,–,–,–,–
Brc1cc(Oc2cc(Br)c(Br)c(Br)c2Br)c(Br)c(Br)c1Br,inactive,inactive,inactive,inactive,–,inactive,inactive,inactive,inactive,–,–,–,–
CC(=O)c1ccccn1,inactive,inactive,inactive,inactive,inactive,inactive,inactive,inactive,inactive,–,–,–,–
Cn1cnc([N+](=O)[O-])c1Sc1ncnc2nc[nH]c12,inactive,0.68 µM (active),–,inactive,23.7 µM (active),inactive,inactive,inactive,inactive,–,–,–,–
C=C(C)C1CC=C(C)CC1 (stereo not given),inactive,inactive,inactive,–,–,inactive,inactive,inactive,inactive,–,–,–,–
COc1cc([C@@H]2c3cc4c(cc3[C@H](O)[C@H]3COC(=O)[C@H]23)OCO4)cc(OC)c1OC,–,inactive,inactive,inactive,150 nM (active) and 76.9 nM (active),inactive,inactive,inactive,inactive,–,–,–,–
c1cc(N(CC2CO2)CC2CO2)ccc1OCC1CO1 (stereo not given),13.7 µM (active) and 17.2 µM (active),68.7 µM (active),–,inactive,inactive,inactive,inactive,inactive,inactive,–,–,–,–
